Measurements reported in PubChem BioAssay AID1273 (Columbia University Molecular Screening Center, 2008).
Screen size: about 130,000 compounds; about 1,200 (0.92%) were called active.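 Rule for the calls: active = inhibition above the mean plus 3 SD, with well images judged a real hit on visual review (cut at about 60% in these data, passing the limit was not always enough); inconclusive = inhibition over the cutoff but images rejected on review; inactive = inhibition not above the cutoff.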 The sample as a whole holds a higher share of actives than the screen did.

Test: inhibitors of insulin promoter-driven GFP, primary screen, imaging, TRM-6 cells (human fetal islet line), eGFP reporter, cell count (AID 1273;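 for normalized cell count: cells exposed to compound for 48 h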)
Conditions: at 2 µM, reporter expression induced with tamoxifen; inhibition: stronger effect = higher value; normalized cell count: measured here: cell count, toxicity
In the case of `Cc1nnsc1C(=O)N/N=C/c1cccc(C(F)(F)F)c1`, the inhibition is reported as -86.7% (inactive) and the normalized cell count is reported as 39.6%.
With `COCCCNC(=S)NNC(=O)C(O)(c1ccccc1)c1ccccc1` the inhibition was -89.5% (inactive) and the normalized cell count was 100%.
With `NC(=S)N/N=C/c1ccc([N+](=O)[O-])cc1` the inhibition was -36.4% (inactive) and the normalized cell count was 109%.
With `COc1ccc(C(=O)N2CCC(C(=O)Nc3ccc(C)cc3)CC2)cc1` the inhibition was 33.3% (inactive) and the normalized cell count was 85.5%.
With `O=C(CCN1C(=O)c2ccccc2C1=O)NCCCn1ccnc1` the inhibition was -16.7% (inactive) and the normalized cell count was 84.2%.
In the case of `CN(C)/C=C(/C(=O)c1ccccc1Cl)S(C)(=O)=O`, the inhibition is reported as 75% (active) and the normalized cell count is reported as 84.2%.
In the case of `COc1ccc([N+](=O)[O-])cc1NC(=O)COC(=O)/C=C/c1ccco1`, the inhibition is reported as -14.3% (inactive) and the normalized cell count is reported as 128%.
For `Cc1ccc(OC(=O)CCC(=O)Nc2ccc(Br)cc2)cc1`, the inhibition was -66.7% (inactive) and the normalized cell count was 102%.
With `Cc1ccc(O/C=C2\OC(=O)c3ccccc32)cc1` the inhibition was 81.2% (active) and the normalized cell count was 93%.
With `Cc1ccc(O)c(-c2cc(C(=O)NCc3ccccc3)[nH]n2)c1` the inhibition was 7.14% (inactive) and the normalized cell count was 81.6%.
In the case of `Cc1cccc(NC(=O)COc2ccccc2C)n1`, the inhibition is reported as -406% (inactive) and the normalized cell count is reported as 56.6%.
In the case of `Cc1nn2c3cc(N4CCOCC4)ccc3nc2c2ccccc12`, the inhibition is reported as -63.5% (inactive) and the normalized cell count is reported as 79.7%.
For `O=C(O)C1C2CC2CN1C(=O)c1ccc(Cl)cc1Cl` (stereo not given), the inhibition was -5.56% (inactive) and the normalized cell count was 121%.
With `COC(=O)Cn1c2ccc(C)cc2c2nc(C)sc21` the inhibition was 85.7% (active) and the normalized cell count was 32.4%.
In the case of `Cc1ccc(CC(=O)Nc2cccc(C#N)c2)cc1`, the inhibition is reported as -16.7% (inactive) and the normalized cell count is reported as 153%.
For `CN(CC(=O)NCCc1ccccn1)S(=O)(=O)c1ccc(Cl)cc1`, the inhibition was -33.3% (inactive) and the normalized cell count was 83.8%.
In the case of `CCOC(=O)c1ccc(NNC(C)=O)c([N+](=O)[O-])c1`, the inhibition is reported as -68.4% (inactive) and the normalized cell count is reported as 62.3%.
For `COc1ccc(S(=O)(=O)Nc2c(C)n(C)n(-c3ccccc3)c2=O)cc1`, the inhibition was 22.7% (inactive) and the normalized cell count was 104%.
In the case of `CCN(CC)Cc1c(C(=O)OC)nnn1-c1nonc1N`, the inhibition is reported as 72.4% (active) and the normalized cell count is reported as 14.1%.
In the case of `CCOC(=O)c1sc(NC(=O)CSc2nc(O)c(Cc3ccccc3)c(=O)[nH]2)nc1C`, the inhibition is reported as -50% (inactive) and the normalized cell count is reported as 56.7%.
With `CN(C)c1nccc(NCc2ccccc2)c1C#N` the inhibition was 40.5% (inactive) and the normalized cell count was 140%.
With `COc1cc(OC)cc(-c2nnc(N(C)C(=O)c3ccncc3)s2)c1` the inhibition was 36.4% (inactive) and the normalized cell count was 156%.
With `COc1cc(C(=O)Nc2nccs2)cc(OC)c1OC` the inhibition was -25.3% (inactive) and the normalized cell count was 97.1%.
For `CN(C)CCNC(=O)/C(=C/c1cccc([N+](=O)[O-])c1)NC(=O)c1ccccc1`, the inhibition was -14.3% (inactive) and the normalized cell count was 101%.
For `O=C(Nc1ccc(-c2ccc3nncn3n2)cc1)C1CCCCC1`, the inhibition was -25% (inactive) and the normalized cell count was 193%.
